PubChem BioAssay (NCI)
The panel holds about 83,000 compounds, 20% with a hit somewhere; the sample as a whole holds those more often.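 In brief: 96-well plates, 48 h treatment, single concentration, percent growth endpoint.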 Calls of active or inactive are those of the source. Rule for the calls: active = growth percent below 10; inactive = the rest.

Columns and labels:
Experiment in all cases: NCI-60 one-dose screen, 48 h (100 = growth as untreated, 0 = no growth, -100 = all killed)
Settings in all cases: 10 µM unless noted
[1] = system: HCT-15 colon
[2] = system: HT29 colon
[3] = system: SNB-75 CNS
[4] = system: SNB-19 CNS
[5] = system: U251 CNS
[6] = system: PC-3 prostate
[7] = system: SK-MEL-5 melanoma
[8] = system: LOX IMVI melanoma
[9] = system: SK-MEL-28 melanoma
[10] = system: UACC-62 melanoma

Measured: growth

Nc1nc2ccc(-c3nc4ccc5[nH]ncc5c4c4c3CCCC4)cc2s1
inactive: [1] 107% | [2] 99.2% | [3] 100% | [4] 97.7% | [5] 102% | [6] 100% | [7] 111% | [8] 105% | [9] 120%

C#CCNC(=O)[C@H](CC)[C@H]1CC[C@H](C)[C@H]([C@@H](C)[C@H](O)[C@H](C)C(=O)[C@H](CC)C2O[C@]3(C=CC(=O)[C@]4(CC[C@@](C)([C@H]5CC[C@](O)(CC)[C@H](C)O5)O4)O3)[C@H](C)C[C@@H]2C)O1 (stereo partly specified)
inactive: [1] 28.8% | [2] 29.3% | [4] 42.1% | [5] 52.2% | [6] 21% | [8] 32.3% | [9] 58.6%
active: [3] -19.5% | [7] 7.94%

Cc1[nH]c(C(=O)Nc2ccccc2OC2CCNCC2)c(Cl)c1Cl
active: [2] -7.94% | [3] -28.9% | [5] -4.3% | [7] -40.6% | [10] -79.9% | [8] -88.3%
inactive: [1] 20.2% | [4] 33.4% | [6] 43.1% | [9] 18.9%

Cn1ccnc1C(=O)/C=C/c1ccc(CC(=O)Nc2cc(C(F)(F)F)cc(C(F)(F)F)c2)cc1
inactive: [1] 53% | [2] 66.4% | [3] 58.3% | [4] 67.1% | [5] 40.8% | [6] 55.9% | [7] 76.5% | [8] 56.5% | [9] 91.2%

C1CCC([PH+](C2CCCCC2)C2CCCCC2[PH+](C2CCCCC2)C2CCCCC2)CC1.[Au].[CH-]1CCCCC1C1CCCC[N-]1 (stereo unspecified)
active: [1] -26.2% | [2] 2.8% | [3] -31.8% | [4] -96.6% | [5] -84.3% | [6] -16.7% | [7] -98% | [8] -96.5% | [9] -83.2%

Cc1cc(C(=O)Nc2ncc(Cc3cccc(C(F)(F)F)c3)s2)c2ccccc2n1
inactive: [1] 17.3% | [3] 18.1% | [4] 44.7% | [5] 18.5% | [6] 26.7% | [8] 12.6% | [9] 40.4%
active: [2] 8.85% | [7] 0.694%

CCCCC1=C(P(=O)(O)O)N[C@H](C(=O)O)CS1
inactive: [1] 87.9% | [2] 95.3% | [3] 104% | [4] 89% | [5] 94.2% | [6] 90% | [7] 98.8% | [10] 85.1% | [8] 92.4% | [9] 89.7%

C=C1CC[C@@H]2[C@](C)(COC(C)=O)[C@H](OC(C)=O)CC[C@@]2(C)[C@@H]1CC(Nc1ccc(S(=O)(=O)Nc2ncccn2)cc1)C1=CCOC1=O (stereo partly specified)
active: [1] -51.4% | [2] -48.6% | [5] -19% | [8] -79.8% | [9] -17.7%
inactive: [3] 25.6% | [4] 36.7% | [6] 15.1% | [7] 24.1%

CCCCCC(/C=N\NC(=S)N/N=C/C(=C/c1ccccc1)CCCCC)=C\c1ccccc1
inactive: [1] 45.4% | [2] 105% | [3] 102% | [4] 56.8% | [5] 55.3% | [6] 46.1% | [7] 68.2% | [8] 60.8% | [9] 93.7%

N#CSc1c[nH]c2cccc(/C=C/C(=O)/C=C(/C=C/c3cccc4[nH]cc(SC#N)c34)OB(F)F)c12
active: [1] -73.6% | [2] -74.5% | [3] -31.5% | [5] -83.3% | [6] -19.6% | [7] -74.1% | [8] -85.4% | [9] -47.9%
inactive: [4] 19.1%

O=S(=O)(NCCCNc1nccc(-c2c(-c3ccc(F)c(O)c3)nc3occn23)n1)c1ccc(Cl)cc1
inactive: [1] 73.2% | [2] 54.4% | [3] 95.6% | [4] 97% | [5] 94% | [6] 56.8% | [7] 33.2% | [8] 36.2% | [9] 30%

COc1ccc(/C=C/C(=O)c2cc3c(N)c(C(=O)Nc4cccc5ccccc45)sc3nc2C)cc1
inactive: [1] 44.1% | [2] 70.2% | [3] 53.6% | [4] 56.3% | [5] 45.3% | [6] 75.6% | [7] 68.9% | [8] 60.1% | [9] 64.9%

Clc1ccc(/C=N\N=C\c2ccc(Cl)c(Cl)c2)cc1Cl
active: [1] 7.55%
inactive: [2] 32.3% | [3] 123% | [4] 95.1% | [5] 76.3% | [6] 71% | [7] 93.8% | [8] 72.4% | [9] 101%

COc1ccc(-c2nn(-c3cccc(Cl)c3)cc2-c2cc(-c3ccc(Br)cc3)nc(N)n2)cc1
inactive: [1] 81.4% | [2] 86% | [3] 96.9% | [4] 95.2% | [5] 97.5% | [6] 80% | [7] 94.6% | [8] 98.7% | [9] 103%

O=C(c1nn(-c2ccccc2)c2c1CC(NCc1ccc(F)cc1)CC2)N1CCCCC1 (stereo unspecified)
inactive: [1] 99.5% | [2] 101% | [3] 84.5% | [4] 101% | [5] 95.7% | [6] 93.5% | [7] 96% | [10] 110% | [8] 99.1% | [9] 117%

O=CN1N=C(c2cccc(Nc3ccnc4cc(Cl)ccc34)c2)CC1c1ccccc1 (stereo unspecified)
active: [2] -2% | [3] -9.35%
inactive: [1] 19.6% | [4] 40.3% | [5] 16.9% | [6] 24.2% | [7] 17.9% | [10] 34.7% | [8] 20.6% | [9] 49.5%

Oc1c(Br)cc(Br)c2ccc(Cn3cc(-c4ccc(C(F)(F)F)cc4)nn3)nc12
inactive: [1] 25.2% | [2] 59% | [3] 77.2% | [4] 94% | [5] 102% | [6] 77.6% | [7] 98.2% | [10] 67.8% | [8] 11.5% | [9] 48.1%

CS(=O)(=O)Nc1cc(-c2ccc3ncnc(Nc4ccc5c(cnn5Cc5cccc(F)c5)c4)c3c2)cnc1Cl
active: [2] 5.83% | [3] -13.9% | [5] 9.46% | [7] -68.3% | [8] -44.8% | [9] -12.6%
inactive: [1] 46.9% | [4] 22.2% | [6] 10.9%

O=C(C[C@]1(O)C(=O)Nc2ccccc21)c1cccc(C(F)(F)F)c1
inactive: [1] 96.5% | [2] 96.1% | [3] 76.8% | [4] 95.9% | [5] 92.4% | [6] 81.4% | [7] 91.7% | [10] 78.3% | [8] 93.2% | [9] 91.6%

Fc1ccc(CNc2c3ccccc3nc3ccccc23)c(F)c1
inactive: [1] 28.7% | [2] 21.8% | [3] 81.1% | [4] 41.5% | [5] 44.1% | [6] 68.9% | [7] 69.4% | [8] 21.5% | [9] 90.4%

Cn1cc(-c2csc(-c3cn(C(=O)OC(C)(C)C)c4ccc(Br)cc34)n2)c2ccnc(Cl)c21
active: [3] 2.34%
inactive: [1] 24.2% | [2] 88.5% | [4] 44% | [5] 45.3% | [6] 44.2% | [7] 95% | [8] 89.1% | [9] 94.7%

COc1cc2ncnc(Nc3ccc(F)c(Cl)c3)c2cc1OCC(=O)N1CCN(c2ccccc2)CC1
inactive: [1] 90.7% | [2] 90.4% | [3] 83.7% | [4] 85.9% | [5] 98.9% | [6] 90.6% | [7] 95% | [8] 93.7% | [9] 113%

O=C(Nc1nc2ccc(C(=O)N3CCN(/C=C/c4ccccc4)CC3)cc2s1)c1ccc(NCCc2ccccc2)c([N+](=O)[O-])c1
active: [2] 5.52%
inactive: [1] 22.4% | [3] 79% | [4] 70.2% | [5] 42.3% | [6] 45% | [7] 15% | [8] 47.4% | [9] 76%

C=C(CBr)[C@@H]1CC[C@]2(C(=O)O)CC[C@]3(C)[C@H](CC[C@@H]4[C@@]5(C)CCC(=O)C(C)(C)[C@@H]5CC[C@]43C)[C@@H]12
inactive: [1] 73.2% | [2] 97.5% | [3] 98.7% | [4] 78.7% | [5] 70.9% | [6] 57.4% | [7] 50.5% | [10] 69% | [8] 75.4% | [9] 88.7%

c1cnc2c(-c3nc4ccc5[nH]ncc5c4c4c3CCCC4)c[nH]c2c1
inactive: [1] 43.9% | [2] 14.9% | [3] 57.8% | [4] 29.8% | [5] 29.8% | [6] 27.5% | [7] 56.4% | [8] 19.6% | [9] 88.8%

CCSC(SCC)c1ccc(Cl)cc1
inactive: [1] 108% | [2] 97.4% | [3] 107% | [4] 110% | [5] 102% | [6] 101% | [7] 110% | [10] 98.6% | [8] 95.9% | [9] 115%

CCC(C(=O)[C@@H](C)[C@@H](O)[C@H](C)[C@@H]1O[C@@H]([C@@H](CC)C(=O)ONC(=O)c2ccccc2)CC[C@@H]1C)[C@H]1O[C@]2(C=CC(=O)[C@]3(CC[C@@](C)([C@H]4CC[C@](O)(CC)[C@H](C)O4)O3)O2)[C@H](C)C[C@@H]1C (stereo partly specified)
active: [5] -19% | [6] 8.93% | [7] -73.9% | [8] 4.55%
inactive: [1] 13.7% | [2] 20.6% | [3] 27.6% | [4] 21.1% | [9] 20.6%
